In the library only some 10% were active in any assay of this set; here they are far more common.
KB-V1 cytotox: kills drug-selected multidrug resistant KB-V1 cells; 3.4% of 400,000 active; KB-V1 MDR cells viability, CellTiter-Glo, 72 h; AID 1347076; Potency, µM (top dose mostly 46.1 µM), actives largely listed as cytotoxic; further: on the % scale 0 is the no-effect control and ±100 the full control effect; nearly all actives have a fitted effect of over 60% in size
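Potencies derive from concentration-effect curves fitted to normalized luminescence (CellTiter-Glo) of KB-V1 cells treated for 72 h at 37 degrees C in phenol-red-free DMEM containing 10% FBS.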
KB-3-1 tox: kills parental KB-3-1 adenocarcinoma cells; 1.4% of 400,000 active; KB-3-1 viability, CellTiter-Glo ATP luminescence, 72 h; Potency, µM (highest dose often 46.1 µM), most hits filed as cytotoxic; further: on the % scale 0 is the no-effect control and ±100 the full control effect; nearly all actives have a fitted effect of over 60% in size
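Parental KB-3-1 viability, qHTS format: 72 h compound exposure, 37 °C; CellTiter-Glo; media-only wells and DMSO plates as controls; concentration-effect fits on corrected data.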
MCF10A rereplic: inducers of DNA re-replication in MCF 10A breast cells | Potency, µM (top dose mostly 46.1 µM), for the others: top-dose activity, positive = re-replication, usual class: activators | MCF 10A DNA re-replication, Hoechst nuclear intensity, 48 h | 2.9% of 350,000 active | AID 624296; further: % of control where 0% means no effect; nearly all actives have a fitted effect of over 50% in size
SW480 rerep: DNA re-replication induction in SW480 cells | SW480 DNA re-replication, Hoechst DNA content imaging, 48 h | Potency, µM (doses to about 46.1 µM), without a hit: at the highest dose re-replication activation, hits mostly activators | 1.8% of 340,000 active | AID 624297; further: % of control where 0% means no effect; nearly all actives have a fitted effect of over 55% in size
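Readout is total intensity of Hoechst-stained nuclei, excited at 405 nm and collected at 500-530 nm. Compound treatment lasted 48 hr at 37 C in 5% CO2 before staining.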
VP16 counter: inhibits Gal4-VP16 luciferase reporter, ROR gamma counter-screen; Drosophila S2 Gal4-VP16 UAS-luciferase, luminescence, 20 h; Potency, µM (titrated, usually from 53.6 µM), inactives show at the highest dose activity, negative = inhibition, usual class: inhibitors; 3.5% of 310,000 active; AID 2546;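 further: Gal4-VP16 expression switched on by copper sulfate through the metallothionein promoter; on the % scale 0 is the no-effect control and ±100 the full control effect; nearly all actives have a fitted effect of over 50% in size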
RORgamma inh: ROR gamma (mouse) transcription inhibition; P51450; Drosophila S2 Gal4-RORgamma UAS-luciferase reporter, 20 h; Potency, µM (series often up to 53.6 µM), for the others: top-dose activity change, negative = inhibition, actives largely listed as inhibitors; 5.4% of 310,000 active; AID 2551; further: on the % scale 0 is the no-effect control and ±100 the full control effect; nearly all actives have a fitted effect of over 60% in size
Target sequence (P51450 whole entry, looked up, the tested form may be a part): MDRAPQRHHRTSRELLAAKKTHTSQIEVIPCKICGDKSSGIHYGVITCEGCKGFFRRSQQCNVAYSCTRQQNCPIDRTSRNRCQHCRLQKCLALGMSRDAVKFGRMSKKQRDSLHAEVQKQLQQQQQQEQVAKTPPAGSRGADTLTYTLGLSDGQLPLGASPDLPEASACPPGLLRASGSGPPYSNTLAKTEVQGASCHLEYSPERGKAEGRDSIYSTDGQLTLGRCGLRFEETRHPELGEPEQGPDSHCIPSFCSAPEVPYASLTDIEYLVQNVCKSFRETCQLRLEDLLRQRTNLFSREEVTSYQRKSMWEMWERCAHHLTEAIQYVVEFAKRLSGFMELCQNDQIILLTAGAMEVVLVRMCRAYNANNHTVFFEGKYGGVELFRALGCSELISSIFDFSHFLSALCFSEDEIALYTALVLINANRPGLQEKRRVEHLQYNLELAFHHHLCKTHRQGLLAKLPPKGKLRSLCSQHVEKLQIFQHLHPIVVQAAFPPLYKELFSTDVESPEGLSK
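Stable Schneider cell line, Gal4 DNA-binding domain fused to ROR gamma, UAS-luciferase. Cmpd 1 hr RT → CuSO4 700 uM final → 20 hr RT → luciferase reagent 10 min → luminescence.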
* marks the source's active call; other numbers are inactive results; i = inactive; ? = inconclusive; · = no result shown; [ ] = another dose, or the depositor's remark. The call rests on the fitted dose curve; in most records, active means well fitted curve in the direction sought with a large enough effect; inconclusive means small, poorly fitted or top-dose-only effect, or another doubt; inactive means no such curve, though single readings can be large; an effect the other way counts as inactive or inconclusive. Potency means the concentration at half of the fitted maximal effect.

SMILES	KB-V1 cytotox	KB-3-1 tox	MCF10A rereplic	SW480 rerep	VP16 counter	RORgamma inh
CNc1ccc(Br)cc(C(=O)/C=C/c2cccc(Cl)c2Cl)c1=O	?	16µM*	16µM*	4%	-2%	0%
CCOC(=O)c1c(/N=C/N(C)C)sc(/C=N/Nc2ccccc2)c1-c1ccccc1Cl	i	i	15µM*	18µM*	-9%	33%
COC(=O)C1=C(C)NC(=O)NC1c1ccc(OC)c(OC)c1 (centres undefined)	?	i	·	·	·	·
COc1ccc(CN(C)C(C)C(=O)Nc2ccc(S(=O)(=O)N3CCCCC3)cc2)c(OC)c1 (centres undefined)	i	i	18µM*	?	·	·
C1=Cc2ccccc2/C1=C/c1ccc2c(c1)OCO2	i	i	·	·	·	·
Cc1ccccc1NC(=O)N1CCCC(c2nc(-c3ccc(F)cc3)no2)C1 (centres undefined)	15µM*	i	3%	5%	2%	0%[10 µM]
Cc1ccc(N/C=C/C(=O)c2cccs2)cc1C	i	i	?	20%	?	13µM*
O=C(CN1CCN(S(=O)(=O)c2ccc(F)c(Cl)c2)CC1)N1CCc2ccccc2C1	9.2µM*	i	13%	-1%	·	·
O=c1[nH]c(=S)[nH]c2c1C(c1ccc(F)cc1)OC(C1CCCCC1)C2 (centres undefined)	i	i	·	·	·	·
CCNC(=O)N(C)c1c(CC)nc2ccc(C(=O)N3CCN(C(=O)c4ccco4)CC3)cn12	i	i	·	·	·	·
O=C(NC(=S)N1CCCc2ccccc21)c1ccc([N+](=O)[O-])cc1	i	i	2%	0%	6.3µM*	?
COc1ccc(S(=O)(=O)N2CCCCC2c2cc(C(=O)NCc3ccccc3)no2)cc1 (centres undefined)	i	i	·	·	·	·
CCc1cc(C(C)=O)c(O)cc1OCCCCCC(C)(C)c1nn[nH]n1	·	·	·	·	-10%	18%
CC(NC(=O)CCc1ccccc1)c1cc2c(cc1Cl)OCCO2 (centres undefined)	21µM*	?	?	18%	-13%	35%
Clc1ccccc1-c1cc(NCc2cccnc2)ncn1	·	·	·	·	-11%	16%
CS(=O)(=O)c1ccc(C(=O)OCC(=O)N2CCc3ccccc32)cc1[N+](=O)[O-]	i	?	·	·	·	·
Cc1ccc(S(=O)(=O)N(C)Cc2nc(-c3ccccn3)no2)cc1	i	i	-1%	3%	5%	-8%
COCC(C)n1c(C)cc(C(=O)COC(=O)c2n[nH]c3ccccc23)c1C (centres undefined)	i	i	0%	2%	-18%	-42%
O=C1C(C=NCCN2CCOCC2)=C(O)c2ccccc21	i	i	0%	-5%	-2%	-29%
CCN(CC)C(=O)c1cccc(-c2csc(C(O)c3cccc(Cl)c3)n2)c1 (centres undefined)	?	i	·	·	·	·
Cc1cc(O)c2c(c1)CC1C3CCC4CC(=O)CCC4(C)C3CC(=O)C21C (centres undefined)	?	?	16µM*	?	·	·
CC(NC(=O)CCC(=O)c1ccc(F)cc1)C1CC2CCC1C2 (centres undefined)	i	i	10µM*	?	-1%	21%
CCCCCCOc1ccc(NC(=O)CC2C(=O)N(CC)C(=S)N2Cc2ccco2)cc1 (centres undefined)	i	?	18µM*	?	?	?
CC(=O)Nc1nnc(-c2ccc(Cl)s2)o1	i	i	14%	-8%	5.6µM*	3.5µM*
Cc1[nH]c(=S)sc1Cc1ccc(Cl)c(Cl)c1	·	·	·	·	?	16µM*
SMILES	KB-V1 cytotox	KB-3-1 tox	MCF10A rereplic	SW480 rerep	VP16 counter	RORgamma inh
c1ccc2oc(-c3[nH]ncc3CN3CCC(N4CCSCC4)CC3)cc2c1	i	i	23µM*	-6%	-10%	35%
CCOc1ccc(OCC)c(NC(=O)CN(C)S(=O)(=O)c2ccc3nc(C)sc3c2)c1	?	i	21µM*	-1%	0%	28%
Cc1ccc(O)c(Cc2cc(C)cc(Cc3cc(C)ccc3O)c2O)c1	i	?	·	·	·	·
O=[N+]([O-])C(/C=C(/Cl)[N+](=O)[O-])=C(N1CCCCC1)N1CCCCC1	i	i	6%	15µM*	?	-39%
O=c1cc(-c2ccc(F)cc2F)[nH]c2ccc(F)cc12	·	·	·	·	-7%[96.6 µM]	38%[96.6 µM]
COc1cc(C#CC#CCN2CCCCC2)ccc1O	10µM*	i	?	?	?	15%[10 µM]
Cc1cc(SC(C)C(=O)NCC(=O)Nc2ccc(F)c(F)c2F)nc2ccccc12 (centres undefined)	i	i	-3%	-4%	?	10µM*
Cc1ccc(S(=O)(=O)N2CN(Cc3ccco3)c3nc4ccccc4nc32)cc1	i	i	15%	8%	-15%	38%
c1ccc(Nc2nc(NCc3ccco3)c3ccccc3n2)cc1	?	?	?	?	?	-39%
O=C(N/N=C/C=C/c1ccc([N+](=O)[O-])cc1)C1COc2ccccc2O1 (centres undefined)	?	i	-2%	-4%	11µM*	10µM*
C1=C[C@H]2CCCN3CC[C@@H]([C@@H]2[C@]32CO2)[C@H]1CCOCc1ccccc1	i	i	·	·	·	·
Cc1ccnc(NC(=O)c2c(-c3ccccc3Cl)noc2C)c1	?	i	4%	-4%	5%	2%
CC(/C=N/Nc1nc(C)cc(C)n1)=C\c1ccc(C(C)C)cc1	i	i	20%	?	?	11µM*
CCOc1ccc(-c2cc(C(=O)NC3CCCCC3)[nH]n2)c(C)c1	i	i	·	·	·	·
CCN(CC)c1nc(-c2ccccn2)nc(-c2ccccc2)c1C#N	16µM*	?	-6%	-45%	5µM*	1µM*
O=C(Nc1cccc(F)c1)N1CCC2(CCNCC2)CC1	·	·	·	·	-6%	3%
O=c1[nH]c(CN2CCN(c3ccc(O)cc3)CC2)nc2scc(-c3ccc(Cl)cc3)c12	i	?	?	3.7µM*	-27%	20%
O=C1c2cccc3c(N4CCCCC4)ccc(c23)C(=O)N1CCO	?	i	?	?	-1%	?
CCCn1c(SCC(=O)N2CCN(c3ccccc3)CC2)nc2ccccc2c1=O	i	i	16%	-8%	-2%	3%
COc1cc(C(=O)OCCN2CCCCC2)ccc1O	i	i	6%	-1%	-6%	-1%
O=C(Nc1c(C(=O)O)oc2ccccc12)c1ccc(C(F)(F)F)cc1	i	i	·	·	·	·
COc1ccc2cc(C3CC=C(CO)CN3S(=O)(=O)c3ccccc3[N+](=O)[O-])n(C(=O)OC(C)(C)C)c2c1 (centres undefined)	?	i	·	·	·	·
O=C(CCCN1C(=O)/C(=C/c2ccccc2)SC1=S)Nc1cccc(O)c1	i	?	?	16%	7.1µM*	?

Source: PubChem BioAssay
